High-throughput results as filed in PubChem.
hcDAF-12 act: activates DAF-12 receptor from parasite H. contortus; activation, % at 6.8 µM; hit rate 1.4% among 370,000; HEK293 hcDAF-12 lit1-tk-luc reporter, luminescence; 0% DMSO, 100% Δ7-dafachronic acid;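 active = activation above the mean of all tested compounds plus 3 SD, cut at about 5.5% in these data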
DAX1 inh-1: blocks DAX1 repression of SF-1 activated StAR promoter; HEK293T StAR-luciferase reporter, SF-1/DAX-1 repression relief; inhibition, % at 6.8 µM; hit rate 1.1% among 370,000;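 active = inhibition above the mean over all tested compounds plus 3 SD, cut at about 3.6% in these data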;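 note: higher inhibition means more luminescence from relief of DAX-1 repression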
DAX1 inh-2: inhibits human nuclear receptor DAX1 | AID 504766 | inhibition, % at 6.75 µM | hit rate 0.99% among 340,000 | HEK293 Gal4-DAX1 luciferase reporter, luminescence | P51843;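 active = inhibition above the mean over all tested compounds plus 3 SD, cut at about 4.2% in these data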;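 note: inhibition shows as a rise in luminescence from relieved DAX1 repression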
ssDAF12 agonist: activates DAF-12 receptor from parasite S. stercoralis. HEK293 ssDAF-12/GRIP1 lit1-tk-luc reporter, luminescence; % of 3 µM dafachronic acid response. activation, % at 6.8 µM. hit rate 1% among 370,000;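 active = activation above the mean over all tested compounds plus 3 SD, cut at about 0.9% in these data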
AHR act: human AHR activation; activation, % at 5 µM; AHR-responsive luciferase reporter cells, luminescence; hit rate 2.5% among 320,000; P35869; in the data active = activation above about 47%
hgDAF12 agonist: activates the H. glycines DAF-12 receptor ligand-binding domain. HEK293 GAL4-hgDAF12 UAS-luciferase reporter, agonist luminescence; normalized to butyrate control. activation, % at 6.8 µM. hit rate 1.8% among 370,000. AID 687014;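 active = activation above a cutoff set at the mean of all screened compounds plus 3 SD, cut at about 10% in these data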
Hits are given with their value; – = inactive; · = not tested or not shown. Only some compounds are listed: those with a hit (about 5.7% of all), similar ones and a draw of the others.

SMILES	hcDAF-12 act	DAX1 inh-1	DAX1 inh-2	ssDAF12 agonist	AHR act	hgDAF12 agonist
COc1cccc(Nc2ncnc3sccc23)c1	–	–	–	–	52	–
CCOc1ccccc1CNc1ccc(O)cc1	–	–	–	–	·	–
Cn1c2ccccc2c2nnc(SCC(=O)Nc3cccc(O)c3)nc21	–	–	–	–	66	–
Cc1cc(C(=O)NN=C(Cc2ccccc2)Cc2ccccc2)c(C)o1	–	–	–	–	57.7	–
Cc1ccc2[nH]c(C(F)(F)F)cc(=O)c2c1	–	–	–	–	–	–
COc1ccc(OC)c(CCNC(=O)CC2Oc3ccc(C)cc3NC2=O)c1 (configuration not stated)	–	–	–	–	·	–
COc1cc([N+](=O)[O-])ccc1NC(=S)NNC(=O)c1ccc2c(c1)OCO2	–	–	–	–	–	–
Cc1cnc(NC(=O)CC2CCCC2)s1	–	–	–	–	–	10.5
CCC(=O)Nc1sc(C(=O)Nc2ccccc2OC)c(C)c1C(=O)OC	–	–	–	–	–	–
Cn1nnnc1SCC(=O)Nc1ccccc1N1CCOCC1	–	–	–	–	–	–
COC(=O)C1=C(C)N(CC(C)C)C(=S)NC1c1cccc(F)c1 (configuration not stated)	–	–	·	1.0	·	–
COc1cc(/C=C/c2ccc3cccc(O)c3n2)cc(Br)c1OC	–	–	–	–	–	11.5
C=CCSc1nnc(NC(=O)c2ccc3c(c2)OCCO3)s1	–	3.9	–	–	·	–
Cc1cc(C)nc(N/N=C/c2cn[nH]c2-c2ccccc2)n1	–	–	–	–	67	–
Cc1nc(NCCc2ccccc2F)c(C#N)c(C)c1[N+](=O)[O-]	–	–	–	–	51.5	–
Cc1nn(Cc2ccccc2)c(Cl)c1/C=N/NC(=O)c1cccnc1	–	–	–	14.9	52.0	–
S=c1[nH]nc(-c2cc(-c3ccsc3)n[nH]2)n1-c1cccc2ccccc12	–	–	–	–	–	–
O=C1CC(NS(=O)(=O)c2cccnc2)CN1c1ccc(F)cc1 (configuration not stated)	–	3.9	–	–	–	–
COc1ccc2nc(NC(=O)Cn3cnc4c(=O)n(C)c(=O)n(C)c43)sc2c1	–	–	–	–	–	–
CCOc1ccc(NC(=O)Nc2ccc3nsnc3c2)cc1	–	–	–	–	–	–
CCCN1C(=O)C(O)(c2c(C)[nH]c3ccccc23)c2ccccc21 (configuration not stated)	–	–	–	–	–	–
CC1CCCC(C)N1CCCNC(=O)C(=O)Nc1ccc2nc3n(c(=O)c2c1)CCCCC3 (configuration not stated)	–	–	–	–	–	–
COC(=O)[C@]1(C)N[C@H](CN(C)C(C)=O)[C@@H]2C(=O)N(Cc3ccccc3)C(=O)[C@@H]21	–	–	–	3.7	–	–
COc1ccc(-c2cc(=Nc3ccc(C)cc3)c3ccccc3o2)cc1	–	–	–	–	–	–
Nc1nc(SCc2nnc(SCC(=O)O)n2-c2ccccc2)nc2sc3c(c12)CCCC3	–	–	–	–	–	–
SMILES	hcDAF-12 act	DAX1 inh-1	DAX1 inh-2	ssDAF12 agonist	AHR act	hgDAF12 agonist
CN(C)c1ccc(NC(=O)CCn2c(=S)oc3ccccc32)cc1	–	–	–	–	59	–
COc1ccc(C)cc1Nc1n[n+](-c2ccccc2)c(-c2ccc(NC(C)=O)cc2)s1	–	–	–	–	65.3	–
Cn1c2ccccc2c2nnc(SCC(N)=O)nc21	–	–	–	0.9	–	–
O=C(Nc1cc(C(F)(F)F)ccc1Cl)c1ccncc1	–	–	–	–	–	–
Oc1ccc(-c2cc(-c3ccc(O)cc3)nc(-c3ccccc3)n2)cc1	–	–	–	–	–	–
COc1ccc(C(=O)OCC(=O)c2c[nH]c3ccccc23)c(OC)c1	–	–	–	1.7	–	–
CCCn1c(N)c(C(=O)CSc2nc3ncc(Cl)cc3[nH]2)c(=O)[nH]c1=O	–	–	–	–	–	–
CCOc1ccc(NC(=S)Nc2ccc3nsnc3c2)cc1	–	–	–	–	51	–
CN(C)c1ccc(C(C#N)c2ccc(Cl)cc2)nn1 (configuration not stated)	–	–	–	–	–	–
COc1ccc(NC(=O)NC2CCCc3ccccc32)cc1 (configuration not stated)	–	–	–	–	·	–
COc1ccccc1C(=O)Nc1ccc(Br)c2cccnc12	–	–	–	–	–	–
COCCCn1c(SCC(=O)Nc2ccc(C(C)=O)cc2)nc2ccccc2c1=O	–	–	–	–	–	11
COc1ccnc(CSC(N)=Nc2ccccc2C(F)(F)F)c1	–	–	–	–	–	–
O=C(Nc1nnc([C@H]2C[C@H](O)[C@@H](CO)O2)s1)c1cccc(C(F)(F)F)c1	–	–	·	–	·	–
CCOC(=O)CSc1nnc(CNC(=O)c2ccc(OC)cc2)n1-c1ccc(OC)cc1	–	–	–	–	–	–
FC(F)(F)c1nnc(-c2ccccc2)nc1Sc1ccccc1	–	–	–	–	–	–
N#Cc1cccn1-c1nccc(-c2cccs2)n1	–	–	–	1.7	65	–
O=C(OCC(=O)N1CCc2ccccc21)c1ccccc1F	–	–	–	–	–	–
O=C(NCc1ccc2c(c1)OCO2)c1ccc2c(=O)n(C3CCCC3)c(=O)[nH]c2c1	–	–	4.9	–	–	–
Nc1ccccc1-c1ccc(Cl)cc1	–	4.1	–	–	·	–
COCC(=O)OC/C(O)=C(\C#N)c1nc2ccccc2[nH]1	–	–	4.7	–	–	–
CCc1cccc2c(C(C)c3ccccc3O)c[nH]c12 (configuration not stated)	–	–	·	2.2	·	–
Fc1ccc2[nH]c3c(Cl)ncnc3c2c1	–	–	–	1.0	–	–
Cc1ccccc1CNC(=O)Nc1ccc(Cl)cc1	–	–	5.5	–	–	–
Clc1ccc(-c2csc(N3CCc4ccccc4C3)n2)cc1	–	–	–	–	52	–
SMILES	hcDAF-12 act	DAX1 inh-1	DAX1 inh-2	ssDAF12 agonist	AHR act	hgDAF12 agonist
Oc1ccc(C=Nc2ccc3ncccc3c2)c(O)c1	·	·	·	·	–	·
C/C(=N\NC=O)c1ccncc1	–	–	5.0	–	–	–
O=C(NCc1ccc(F)cc1)c1ccc2c(=O)n3c(nc2c1)CCCCC3	–	–	5.0	–	–	–
O=c1c2oc3ccccc3c2[nH]c(=S)n1-c1ccccc1	–	–	–	–	65.5	–
COc1ccc(NC(=O)Nc2ccccn2)cc1OC	–	–	–	1.5	–	–
COc1ccc(-c2nn(-c3ccccc3)cc2CO)cc1OC	–	–	–	–	51	–
